The values below come from PubChem BioAssay AID1159580 (chemical genetic matrix, 2015).

The campaign covered roughly 5,500 compounds. About 2,000 (36%) were called active. Inconclusive results (about 18%) are left out. The list shows a part of the results. Values without a mark were called inactive. No stated cut-off is given here; in the data, active means normalized growth mostly below about 0.91 (no sharp cut-off); inconclusive means no clear call, values can overlap the other calls; inactive means mostly above about 0.92.

A short description of this test: chemical genetic growth profiling, strain panel (AID 1159580).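 Further: tested at 20 µM; growth read once vehicle control cultures reached saturation at 30 °C; 1 = growth at the plate median or of vehicle wells; lower values mean less growth of the strain.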 The conditions noted are these: S. cerevisiae deletion strains, growth OD.
Setting [1] is: locus YGR078C, strain PAC10, active compounds read low.
The mark [2] stands for this setting: locus YJR075W, strain HOC1, active compounds read low.
The mark [3] stands for this setting: locus YMR263W, strain SAP30, active compounds read low.
[4] abbreviates: locus YMR307W, strain GAS1, active compounds read low.
[5] abbreviates: locus YNL153C, strain GIM3, active compounds read low.
Setting [6] is: locus YNL322C, strain KRE1, active compounds read low.
The mark [7] stands for this setting: locus YPL055C, strain LGE1, active compounds read low.
Setting [8] is: locus YPL241C, strain CIN2, active compounds read low.

`CNCCNS(=O)(=O)c1cccc2cnccc12`: the normalized growth is 1 (locus YAL040C, strain CLN3, active compounds read low); 1 (locus YCL061C, strain MRC1 (second series), active compounds read low); 1.03 (locus YDR363W, strain ESC2, active compounds read low); 1 (locus YER002W, strain NOP16, active compounds read low); 1.02 under setting [1]; 1.01 under setting [2]. For the same compound, the normalized growth under setting [3] was 0.998; the normalized growth under setting [4] was 1; the normalized growth under setting [5] is 1.01; the normalized growth (locus YNL175C, strain NOP13, active compounds read low) is 1.01; the normalized growth (locus YNL197C, strain WHI3, active compounds read low) is 1.04; the normalized growth (locus YNL224C, strain SQS1, active compounds read low) is 1. Moreover, the normalized growth is, setting by setting: under setting [6], 1.02; (locus YOR083W, strain WHI5 (second series), active compounds read low) 1; under setting [7], 1.01; under setting [8], 0.999.
With `CCOC(=O)c1csc(N/N=C2/CCCc3ccccc32)n1`, the normalized growth is, setting by setting: (locus YBR229C, strain ROT2, active compounds read low) 0.887 (active); (locus YDL101C, strain DUN1, active compounds read low) 0.862 (active); (locus YDL134C, strain PPH21, active compounds read low) 0.458 (active); (locus YDR150W, strain NUM1, active compounds read low) 0.897; (locus YEL061C, strain CIN8, active compounds read low) 0.821 (active); under setting [1], 0.899 (active). The normalized growth was 0.986 (locus YGR229C, strain SMI1, active compounds read low); 0.232 (active) (locus YHR030C, strain SLT2, active compounds read low); 0.899 (active) (locus YHR087W, strain rtc3, active compounds read low); 0.965 (locus YJR043C, strain POL32, active compounds read low); 0.867 (active) under setting [2]; 0.701 (active) (locus YLR039C, strain RIC1, active compounds read low). Further, the normalized growth reads like this: (locus YLR058C, strain SHM2 (second series), active compounds read low) 0.976; (locus YLR085C, strain ARP6, active compounds read low) 0.573 (active); (locus YLR262C, strain YPT6, active compounds read low) 0.868; (locus YML094W, strain GIM5, active compounds read low) 0.749 (active); (locus YMR219W, strain ESC1, active compounds read low) 0.92 (active); under setting [3], 0.88 (active). In addition, the normalized growth is 0.631 (active) under setting [4]; 0.971 (locus YNL128W, strain TEP1, active compounds read low); 0.915 (active) under setting [5]; 0.732 (active) (locus YNL298W, strain CLA4 (second series), active compounds read low); 1 under setting [6]; 0.779 (active) (locus YNR030W, strain Alg12, active compounds read low). For the same compound, the normalized growth runs as follows: (locus YOL006C, strain TOP1, active compounds read low) 0.849; under setting [7], 0.692 (active); under setting [8], 0.747 (active); (locus YPR135W, strain CTF4, active compounds read low) 0.629 (active).
